Screening results (PubChem BioAssay)
Shown are actives, neighbours in structure and some others; about 3.6% of the full set was active somewhere.
Pf apPOL block – Pf-apPOL inhibitors, biochemical, fluorescence. Plasmodium falciparum apicoplast DNA polymerase (apPOL). Recombinant Pf-apPOL, molecular beacon fluorescence, 1.5 h. inhibition, % at 10 µM. 210,000 tested, 0.25% active
mHTT-CaM PPI inh – mutant huntingtin-calmodulin interaction inhibitors – biochemical, AlphaScreen, primary screen; P42858; AlphaScreen His-mHTT/GST-CaM binding, luminescence; inhibition, % at 15 µM; 190,000 tested, 3.6% active; AID 1671202, 2021;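 also: 0% = both proteins with DMSO and 100% = one protein alone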
Starred values were filed as active, the others as inactive; i = inactive; x = no result given; ! = not active in a repeat. Rule as the data show it: active = inhibition above about 50%; inactive = the rest.

SMILES | Pf apPOL block | mHTT-CaM PPI inh
Cc1ccc(-n2cnc3cc(C(=O)NCc4ccco4)ccc32)c(C)c1 | 27 | 13
COc1ccc(-c2[nH]ncc2-c2nc(-c3ccc(Br)cc3)no2)cc1 | 0 | -4
Cc1ccc(N2CC(C(=O)N(C)Cc3ccccc3)CC2=O)cc1Cl (stereo not drawn) | -1 | 61*
CCC(=O)Nc1ccc(NC(=O)c2cc(OC)c(OC)c(OC)c2)cc1 | 4 | 0
O=C(Nc1ccc(F)c(F)c1)C(NS(=O)(=O)c1cccs1)c1ccccc1 (stereo not drawn) | -1 | -2
CC1C(c2ccc3ccccc3n2)=CNc2ccccc21 (stereo not drawn) | -1 | 91*
CC1(C)C(C=C(Cl)Cl)C1C(=O)Nc1cccc([N+](=O)[O-])c1 (stereo not drawn) | 1 | 72*!
O=C1CCCC2=C1C(c1cc(Br)ccc1O)C1C(=O)c3ccccc3C1=N2 (stereo not drawn) | -1 | 40
CCN(C)c1ccc(/C=C2/C(=O)N(c3cccc(Cl)c3)N=C2C)cc1 | -11 | 68*
CN(CC(=O)N1N=C(c2cccn2C)CC1c1ccccc1)C(=O)C1CCC1 (stereo not drawn) | 0 | 55*
Cc1ccc2n1CCN(C(=O)Nc1ccccc1C(F)(F)F)C2C(C)C (stereo not drawn) | -1 | -1
COc1cc(-c2nc3ccccn3c2N=Cc2ccc(F)cc2)ccc1O | -5 | 79*
Cc1cc(C)c2ccc(CO)nc2c1O | -11 | 0
O=c1c2ccccc2ncn1CCCOc1ccc(OCc2ccccc2)cc1 | -10 | -1
Cc1cc2c(cc1C)NC(c1ccc(F)cc1)C1=C(CC(C)(C)CC1=O)N2 (stereo not drawn) | -16 | 20
Cc1cc(C)n(CCNC(=O)c2ccc(N3CCOCC3)nn2)n1 | -6 | -13
COc1ccc(-c2csc(Nc3ccc(NC(C)=O)cc3)n2)cc1 | 0 | 60*
O=C(c1ccc(F)cc1)N1CCCC2(CC(c3ccncc3)=CO2)C1 (stereo not drawn) | -5 | -13
O=C1C(=O)N(Cc2ccc(Br)cc2)c2ccccc21 | -2 | 70*
COc1ccc(OC)c(CN2CCc3nc(Nc4ccccc4OC)ncc3C2)c1 | -5 | 56*
COc1ccc(-c2nnc(NC(C)=O)s2)cc1 | -2 | -10
Cc1ccccc1Nc1nccc(C2CCCN(C(=O)c3ccco3)C2)n1 (stereo not drawn) | -4 | 21
Oc1ccc2ccccc2c1N=Nc1ccccn1 | -207 | x
COc1ccc(CC(=O)Nc2c3c(nn2-c2ccc(Cl)cc2)CS(=O)(=O)C3)cc1OC | -4 | 4
CC(C)c1noc(-c2cccnc2N2CCCN(Cc3ccccc3Cl)CC2)n1 | 2 | 61*
SMILES | Pf apPOL block | mHTT-CaM PPI inh
Cc1ccc(N2CCN(c3ccc(N4C(=O)COCC4=O)cc3[N+](=O)[O-])CC2C)cc1 (stereo not drawn) | -14 | 11
C=C(C)COc1ccc2c(=O)c(Oc3ccccc3OCC)coc2c1 | -8 | -4
Cc1ccc(-c2c([C@H]3[C@@H]4C=CCC[C@@]4(C)C(=O)N3Cc3ccccc3)ccc3ccccc23)cc1 | 0 | 34
COc1nccnc1N1CCC(NC(=O)NCc2ccco2)C1 (stereo not drawn) | 0 | 2
CCN(CC)C(=O)C1CCCN(c2ccc([N+](=O)[O-])cc2C=O)C1 (stereo not drawn) | 0 | 70*
Cc1cccc(C(=O)N2CCC(=O)N([C@H](COCc3ccc(Cl)cc3)Cc3ccccc3)CC2)c1 | -12 | 99*
O=C(c1cn(-c2ccccc2)nc1-c1ccc([N+](=O)[O-])cc1)N1CCCCC1 | -5 | -4
Cc1cccc(-c2cc3nc(C)c(Cl)c(=O)n3[nH]2)c1 | 1 | 4
CCC(=O)Nc1nc(-c2ccccc2)c(C)s1 | -5 | 1
CSc1cccc(NC(=O)CN(C)S(=O)(=O)c2ccc(Br)cc2)c1 | -1 | 3
O=C(c1ccccc1)N1CCCC(c2ccnc(Nc3ccc(F)cc3)n2)C1 (stereo not drawn) | -7 | 91*
CSc1ccccc1NC(=O)C(c1ccccc1)c1ccccc1 | -7 | -26
COc1ccc(CC(=O)Nc2ccc(Nc3ccccc3)cc2)cc1OC | -7 | 62*
COc1ccc(C2Nc3c(OC)cccc3C3C=CCC32)cc1[N+](=O)[O-] (stereo not drawn) | -5 | 66*
Cc1cccc(NC(c2cccnc2)c2ccc3ccc(C)nc3c2O)n1 (stereo not drawn) | -6 | 90*
O=C(NC1=NCCS1)c1ccc2nc(-c3ccco3)c(-c3ccco3)nc2c1 | -4 | 72*
COc1ccc(OC)c(CNc2cc([N+](=O)[O-])ccc2OC)c1 | 22 | -3
COc1ccc(/C=C2\C(=O)Nc3ccc(Br)cc32)c(OC)c1OC | 4 | 100*
O=C(Oc1ccc2c(c1)OC(=Cc1ccccc1Br)C2=O)c1ccco1 | -4 | 50*
COc1ccc(-c2cc3n(n2)CCCN(C(=O)Cc2cccs2)C3)cc1 | -2 | 18
COc1ccc(C2/C=C\CN(C(=O)C3CCCC3)CC(=O)N2Cc2ccc(F)cc2)cc1 (stereo not drawn) | -3 | 63*
COc1ccc(-c2nc3n(n2)C(c2ccccc2Cl)C2=C(CC(C)(C)CC2=O)N3)cc1 (stereo not drawn) | -2 | 0
O=C1OCCN1C(=O)[C@H]1[C@H](c2ccc([N+](=O)[O-])cc2)C(c2ccccc2)=NN1c1ccccc1 | -1 | 47
CN(C(=O)Cc1c(C(=O)O)[nH]c2ccc(Cl)cc12)c1ccc(Br)cc1 | 1 | 10
COC(=O)C12CC3CC(CC(N)(C3)C1)C2 | 4 | -3
SMILES | Pf apPOL block | mHTT-CaM PPI inh
COc1ccc(Cl)cc1NC(=O)CN1CCc2ccccc2C1C(=O)N1CCCCC1 (stereo not drawn) | -4 | 64*
Cc1c(C(=O)Nc2cnc3ccccc3c2)sc2ncnc(N3CCC(C)CC3)c12 | 2 | 8
COC(=O)c1ccc2c(=O)n(-c3ccc(C)cc3)c(N3CCCCCC3)nc2c1 | 0 | -96
O=[N+]([O-])c1ccc(C2Nc3c(I)cccc3C3C=CCC32)cc1 (stereo not drawn) | 4 | 49
O=C1N/C(=C\c2ccc(N3CCCC3)cc2)C(=O)N1Cc1ccccc1Cl | 88* | 13
Cc1ccc([N+](=O)[O-])cc1NC(=O)c1cnccn1 | 2 | 3
Oc1c(C(Nc2ccccn2)c2ccc(Cl)cc2)ccc2cccnc12 (stereo not drawn) | 4 | 100*
Cn1nc(-c2nnc(-c3ccccc3F)o2)c2c1CCN(C(=O)c1cccc(F)c1)C2 | -3 | 11
COc1ccc(OC)c(NC(=O)N2CCCC2c2ccccc2C)c1 (stereo not drawn) | -4 | 19
COc1ccc(N2CCN(CC(O)COc3ccc(Cl)cc3C)CC2)cc1 (stereo not drawn) | -2 | 76*
COc1ccc(-c2c(C)oc3c(CN4CCCC4)c(O)ccc3c2=O)cc1OC | -1 | -2
Cc1cc(C)n(-c2ccc(=O)n(CCNC(=O)Cc3c(F)cccc3Cl)n2)n1 | -1 | -8
COC(=O)c1cnc2nc(C)ccc2c1Nc1ccccc1C#N | 8 | 16
CCc1c(C#N)c(N)nc(SCC(=O)c2ccc(C)cc2)c1C#N | -10 | 1
Ic1ccc(-c2csc(Nc3ccc4c(c3)OCO4)n2)cc1 | -3 | 62*
CC(C)(Oc1ccc(Cl)cc1)C(=O)Nc1ccncc1 | -2 | -3
Cc1ccc(C2CC(c3ccc(F)c(Br)c3)n3nnnc3N2)cc1 (stereo not drawn) | -6 | 61*
COc1ccc(C)cc1S(=O)(=O)n1nc(C)cc1C | -3 | -21
Cc1oc2cc(OCC(=O)OC(C)(C)C)ccc2c(=O)c1-c1ccc(Br)cc1 | -8 | -16
